# Measurements: paper PMC4336329 (PLoS ONE, 2015)
# Hit rate of the full screen: of about 310,000 compounds, about 14,000 (4.5%) showed an effect of 50% or more. The effect is printed as a negative number. What follows is part of a selection rich in strong results, with near analogues and random picks from the rest.
# Target: human ether-à-go-go-related gene (hERG) potassium channel (human, UniProt Q12809)
# Assay: primary screen, population patch clamp on CHO cells stably expressing hERG; higher = less effect of the substance
# 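Also: peak tail current of the secondary pulse compared with the same well before compound.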
# Sequence of human ether-à-go-go-related gene (hERG) potassium channel (Q12809 whole entry, looked up): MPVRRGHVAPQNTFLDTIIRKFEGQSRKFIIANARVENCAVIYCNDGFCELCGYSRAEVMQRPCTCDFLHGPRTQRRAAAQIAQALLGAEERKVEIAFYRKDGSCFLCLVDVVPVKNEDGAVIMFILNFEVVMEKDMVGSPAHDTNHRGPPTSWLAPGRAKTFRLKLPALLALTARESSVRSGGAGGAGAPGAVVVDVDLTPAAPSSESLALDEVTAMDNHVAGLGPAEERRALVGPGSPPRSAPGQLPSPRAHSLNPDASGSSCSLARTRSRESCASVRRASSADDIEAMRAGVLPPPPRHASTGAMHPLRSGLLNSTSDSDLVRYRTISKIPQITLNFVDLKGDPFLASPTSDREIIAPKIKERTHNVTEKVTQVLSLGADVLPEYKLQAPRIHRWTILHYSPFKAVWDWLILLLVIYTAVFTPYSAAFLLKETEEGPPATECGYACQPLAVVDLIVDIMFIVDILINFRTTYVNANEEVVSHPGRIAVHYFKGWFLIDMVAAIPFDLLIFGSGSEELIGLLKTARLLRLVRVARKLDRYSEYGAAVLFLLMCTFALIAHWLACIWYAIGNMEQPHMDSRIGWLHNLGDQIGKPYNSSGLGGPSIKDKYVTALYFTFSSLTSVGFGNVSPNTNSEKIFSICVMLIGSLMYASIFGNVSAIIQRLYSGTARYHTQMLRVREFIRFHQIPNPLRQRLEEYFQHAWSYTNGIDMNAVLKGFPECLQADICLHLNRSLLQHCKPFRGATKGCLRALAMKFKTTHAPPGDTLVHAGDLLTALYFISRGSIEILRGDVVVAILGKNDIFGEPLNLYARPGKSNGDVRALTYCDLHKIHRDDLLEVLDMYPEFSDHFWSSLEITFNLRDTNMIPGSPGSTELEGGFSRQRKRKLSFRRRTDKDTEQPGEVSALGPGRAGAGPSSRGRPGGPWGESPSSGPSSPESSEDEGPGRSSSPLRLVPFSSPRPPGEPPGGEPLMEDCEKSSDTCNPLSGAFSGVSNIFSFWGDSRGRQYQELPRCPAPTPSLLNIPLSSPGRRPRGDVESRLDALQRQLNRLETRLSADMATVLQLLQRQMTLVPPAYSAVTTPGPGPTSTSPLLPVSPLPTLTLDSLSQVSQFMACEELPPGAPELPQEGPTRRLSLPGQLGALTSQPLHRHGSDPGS
row,Compound,"hERG current change (%, negative = inhibition) at 10uM [%]"
1,CCN(CC)C(=O)C(=O)N/N=C/c1ccc(F)cc1,18.7
2,C#CCOCCOCCOCCNc1nc(N2CCOCC2)nc(N2CCN(C(=O)CCCCCCCCCCNC(=O)[C@H](CO)n3cc(CCCSC)nn3)CC2)n1,-0.214
3,Cc1cccc(-n2cc(-c3ccc([N+](=O)[O-])cc3)[nH]c2=S)c1,-2.96
4,O=C(O)c1cc(-c2ccc3c(c2)OCO3)nc2ccc(Br)cc12,9.07
5,CC(=O)c1ccc(Nc2c3c(nc4ccccc24)CCCC3)cc1,-53.3
6,Cl.OC(COc1ccc(Cl)cc1)CN1C2=NCCCN2c2ccccc21 (stereo not shown),-76.3
7,C=CCn1c(SCC(=O)NCc2ccco2)nc2ccccc2c1=O,-50.3
8,COc1ccc(N2CCN(Cc3cc(=O)oc4cc(C)c(Cl)cc34)CC2)cc1,8.44
9,O=C(CCC(=O)Nc1ccc(F)cc1)N/N=C/c1ccc(F)cc1,13.1
10,C[C@H](NC(=O)N1C[C@H]2C[C@@H](C1)c1cccc(=O)n1C2)C(=O)Nc1cccc(F)c1,2.4
11,O=C(NCc1ccccn1)C1CCN(Cc2cccc(OCc3ccccc3)c2)CC1.O=C(O)C(=O)O,-35.7
12,O=C(/C=C/c1ccc(Cl)cc1)N1CCOCC1,9.65
13,Cc1ccc(C(=O)NC(=S)N2CCN(C)CC2)cc1,-1.37
14,Cc1ccccc1OC1CCN(C(=O)C2CCC(=O)N(C3CCCC3)C2)CC1 (stereo not shown),3.16
15,C=CCc1ccc(OCCN2CCc3ccccc3C2)c(OC)c1.O=C(O)C(=O)O,-67.6
16,Cc1cc(NC(=O)CCN2CCN(C)CC2)ccc1Br.Cl,-7.85
17,COC(=O)c1ccc(CNC(=O)COC(=O)C2CC3C=CC2C3)cc1 (stereo not shown),11.2
18,Cl.Fc1ccc(COc2ccccc2CNCc2ccncc2)cc1,-32.6
19,CCCCN(C)C(=O)c1nc2ccccn2c1CN1CCSCC1,6.32
20,CCCCCCNS(=O)(=O)c1ccc(NC(=O)C2CCCO2)cc1 (stereo not shown),-21.8
21,CCN(CC)CCNC(=O)c1ccc(Sc2ccc(Cl)cc2)c(NC(C)=O)c1,-61.7
22,O=C(c1ccc(-c2ccccc2Cl)o1)N1CCN(S(=O)(=O)c2cccs2)CC1,15.9
23,COc1ccc(N2CCN(CC(=O)c3ccc(Cl)cc3)CC2)cc1,10.5
24,CN1CCN(C(=O)C2=C[C@@H](C3CC3)C[C@@H](OCc3ccc(CO)cc3)O2)CC1,16.5
25,O=C(Nc1ccccc1NC(=O)NC1CCCCC1)NC1CCCCC1,0.961
